# Screens from PubChem BioAssay.
# PostGolgi yeast: growth inhibition of a yeast mutant, post-Golgi transport screen. post-Golgi transport phenotypic cell assay. actives 0.9% (n = 98,000). AID 739. inhibition, % at 10 µM;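 also: yeast cells grown in 1536-well plates; yeast grown about 18 h at 30C before absorbance read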
# Calb biofilm kill: kills Candida albicans biofilms. C. albicans biofilm + clotrimazole, Alamar Blue. inhibition, % at 6 µM. actives 0.14% (n = 85,000). AID 834;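 active = inhibition above 20%; inactive = inhibition below 20%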;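 also: preformed 24 hr biofilms exposed to compound for 48 hr; 0% = biofilm without compound and 100% = blank killed by clotrimazole plus chlorhexidine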
# EphB4 ephrin blk: EphB4-ephrin-B2 interaction antagonism; EphB4 LBD / TNYL-RAW-Alexa532 peptide, fluorescence polarization; actives 0.15% (n = 97,000); P54760; inhibition, % at 7 µM; AID 720;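 active = inhibition above the screen-wide mean inhibition plus 3 SD, cut at about 15% in these data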;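 also: 0% = DMSO wells and 100% = excess unlabeled TNYL-RAW peptide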
# Target sequence (P54760 whole entry, looked up, the tested form may be a part): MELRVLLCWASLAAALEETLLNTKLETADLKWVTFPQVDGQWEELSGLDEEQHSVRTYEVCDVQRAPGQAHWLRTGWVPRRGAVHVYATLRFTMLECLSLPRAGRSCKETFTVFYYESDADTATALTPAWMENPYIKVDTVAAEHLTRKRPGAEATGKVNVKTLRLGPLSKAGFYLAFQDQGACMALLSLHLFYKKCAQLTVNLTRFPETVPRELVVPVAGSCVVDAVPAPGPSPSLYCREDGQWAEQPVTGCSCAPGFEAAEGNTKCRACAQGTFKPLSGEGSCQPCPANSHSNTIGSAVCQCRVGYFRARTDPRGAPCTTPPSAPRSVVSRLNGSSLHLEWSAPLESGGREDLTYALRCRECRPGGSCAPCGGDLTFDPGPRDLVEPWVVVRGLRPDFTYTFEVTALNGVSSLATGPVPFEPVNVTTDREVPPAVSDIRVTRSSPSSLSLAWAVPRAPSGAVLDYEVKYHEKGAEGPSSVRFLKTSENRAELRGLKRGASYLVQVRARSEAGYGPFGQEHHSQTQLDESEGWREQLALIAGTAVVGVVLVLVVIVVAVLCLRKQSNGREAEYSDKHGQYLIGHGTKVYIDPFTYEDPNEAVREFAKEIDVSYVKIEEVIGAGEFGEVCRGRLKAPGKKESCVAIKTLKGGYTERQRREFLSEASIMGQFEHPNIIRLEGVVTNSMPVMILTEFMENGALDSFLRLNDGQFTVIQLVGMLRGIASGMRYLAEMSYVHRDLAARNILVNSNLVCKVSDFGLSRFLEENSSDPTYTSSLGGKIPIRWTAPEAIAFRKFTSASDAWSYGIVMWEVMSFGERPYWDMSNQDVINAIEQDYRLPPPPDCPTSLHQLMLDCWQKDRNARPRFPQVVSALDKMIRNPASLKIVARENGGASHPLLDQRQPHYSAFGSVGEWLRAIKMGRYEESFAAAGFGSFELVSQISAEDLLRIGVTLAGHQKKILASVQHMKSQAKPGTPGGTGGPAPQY
# PostGolgi ctrl: inhibits growth of the yeast control strain; actives 5% (n = 98,000); inhibition, % at 10 µM; AID 738; efflux-deficient yeast background strain, growth absorbance A615, 16 h
# Starred values were filed as active, the others as inactive; / = no result given. Only some compounds are listed: those with a hit (about 5.2% of all), similar ones and a draw of the others. Rule as the data show it, unless noted: active = inhibition above about 30%; inactive = the rest.
SMILES,PostGolgi yeast,Calb biofilm kill,EphB4 ephrin blk,PostGolgi ctrl
CCOC(=O)c1c(N)n(Cc2ccco2)c2nc3ccccc3nc12,11,0,4,47*
OC(COCc1ccc(Cl)cc1)CN1CC=C(c2ccccc2)CC1 (stereo not drawn),63*,4,/,15
Cc1ccsc1-c1nc(CSCC(=O)N2CCC3(CC2)OCCO3)c(C)o1,-1,0,0,7
CCC(=NCCCn1ccnc1)c1c(O)n(Cc2ccccc2)c(=O)[nH]c1=O,5,-1,-1,16
CN(C)c1ccc(NC(=O)CN2C(=O)CN=C(c3ccccc3)c3cc(Cl)ccc32)cc1,11,7,11,9
CCn1c(O)c(C=Nc2ccc(N3CCOCC3)c(Br)c2)c(=O)n(CC)c1=S,1,/,0,37*
CC1=C(C(=O)N2CCC3(CC2)OCCO3)C2(CCC(C)CC2)OC1=O (stereo not drawn),-2,9,20*,-3
FC(F)(F)c1ccc2c(c1)nnn2C1CCN(Cc2nnnn2Cc2ccccc2)CC1,4,7,/,14
COc1ccccc1/C=N/N=C(/N)N[N+](=O)[O-],-8,44*,5,5
CCCNC(=O)c1c(N)n(CC2CCCO2)c2nc3ccccc3nc12 (stereo not drawn),9,1,5,33*
Cc1ccc(N2CCN(CCc3ccccc3)CC2)cc1,7,/,-1,43*
Nc1ccccc1C(=O)OCC(=O)Nc1ccc(Br)cc1F,-7,/,-10,-1
CC1=CC(=C2C(=O)NC(=S)NC2=O)C=C(C(F)(F)F)N1C,40*,3,-2,11
CC(c1ccccc1F)n1cc(C(=O)Nc2ccc3nc[nH]c3c2)nn1 (stereo not drawn),-3,6,4,30*
COCCOC(=O)c1c(N)n(Cc2ccccc2)c2nc3ccccc3nc12,-6,3,/,8
CCN1/C(=C\C=C\C2=[N+](CC)c3ccccc3C2(C)C)C(C)(C)c2ccccc21,99*,-13,-88,96*
Cc1ccc(NC(=O)CN2C(=O)CN=C(c3ccccc3)c3cc(Cl)ccc32)cc1,0,5,7,46*
CCOP(=S)(OCC)SCC(=O)NC(C)(CC)C(=O)O (stereo not drawn),-1,5,3,-7
CCCCC1(CCCC)C(=O)NC(=Nc2cccc(C)c2)NC1=O,47*,-1,6,7
CCOc1cccc(OCC)c2c(C)[n+](CC3CCCO3)c(C)c1-2 (stereo not drawn),15,11,-1,2
Cc1nc2c(c(C)nn2-c2ccccc2)c(C)c1CCC(=O)N1CCC2(CC1)OCCO2,8,4,/,34*
Cc1ccc(S(=O)(=O)N2CC3CC(C2)c2cccc(=O)n2C3)cc1 (stereo not drawn),33*,6,-1,0
CCCCn1c(O)c(C(CC)=NC(C)c2ccccc2)c(=O)[nH]c1=O (stereo not drawn),15,5,-2,52*
C=CCn1c(O)c(C(CC)=NC(C)c2ccccc2)c(=O)[nH]c1=O (stereo not drawn),0,7,-4,40*
Cc1c(C(=O)N2CCC3(CC2)OCCO3)oc2ccccc12,-15,8,-2,0
SMILES,PostGolgi yeast,Calb biofilm kill,EphB4 ephrin blk,PostGolgi ctrl
C#CCN(C)C(C)Cc1ccccc1 (stereo not drawn),/,13,/,/
Cc1nc2c(-c3ccccc3)c(C)nn2c(C)c1CCC(=O)N1CCC2(CC1)OCCO2,/,/,-1,/
O=c1[nH]c(=S)n(CCC2=CCCCC2)c(O)c1C=NC1CCN(Cc2ccccc2)CC1,37*,/,-3,94*
COCCCn1c(N)c(C(=O)NCCC(C)C)c2nc3ccccc3nc21,3,10,-1,32*
C=CCn1c(O)c(C(CC)=NC2CC2)c(=O)[nH]c1=O,-12,7,0,8
N[C@@H](Cc1c[nH]c2ccccc12)c1nnc(SCc2ccc(Cl)cc2)o1,47*,4,-7,-1
COc1ccc(-n2c(O)c(C(C)=NCCCn3ccnc3)c(=O)[nH]c2=O)cc1,-8,5,3,5
COP(=O)(OC)C1(Nc2ccc(C)cc2)CCCCC1,1,4,-2,2
CC(C)CC(=O)NC(Oc1ccc(Cl)cc1)C(Cl)(Cl)Cl (stereo not drawn),17,/,4,14
Cc1ccc(Cn2nnnc2CN2CCC(n3nnc4cc(C(F)(F)F)ccc43)CC2)cc1,12,7,-3,62*
CC(C)(C)C(O)C(Oc1ccc(Cl)cc1)n1cncn1 (stereo not drawn),104*,9,-6,98*
Cc1ccc(-n2c(O)c(C=NCCN3CCOCC3)c(=O)[nH]c2=O)cc1,-6,6,-5,-9
CCC(C)N1C(=O)NC(=O)C2(Cc3c(ccc4ccccc34)N(C)C2)C1=O (stereo not drawn),3,-2,-5,33*
CCCCn1c(O)c(C(C)=NCCc2ccccc2)c(=O)[nH]c1=O,1,7,-4,31*
Cc1ccc(N(C)C(=O)Oc2ccc(C(=O)c3ccc(Cl)cc3)cc2)cc1,9,/,5,3
COc1ccc2c(c1)CC1(CN2C)C(=O)NC(=O)N(CCc2ccccc2)C1=O (stereo not drawn),1,3,5,-12
CCOC(=O)c1c(NC(=O)C(c2ccccc2)c2ccccc2)sc2c1C1CCN2CC1,2,7,-4,11
O=P(Nc1ccccc1Cl)(c1ccccc1)c1nc2c(s1)CCCC2 (stereo not drawn),8,/,-2,33*
N/C(=N\N=C\c1ccc(O)cc1O)N[N+](=O)[O-],24,1,2,-1
O=C(CNC(=O)OCc1ccccc1)Nc1ccc(Br)cc1C(=O)c1ccccc1,-3,/,-2,37*
Cc1nn(C)c(C)c1P(=S)(c1c(C)nn(C)c1C)N(C)C,10,8,5,40*
COC(=O)c1c(C)[nH]c(C(=O)C(Cc2ccccc2)N(C)C)c1C (stereo not drawn),5,-3,4,11
COCCn1c(-c2ccccc2)cc(C(=O)O)c1C,/,8,1,/
CC(C)CC1C(C#N)=C(N)Oc2c1c(=O)oc1ccccc21 (stereo not drawn),-3,5,-6,41*
O=c1[nH]c(=O)n(C2CCCCCC2)c(O)c1C=NC1CCN(Cc2ccccc2)CC1,-3,6,4,18
SMILES,PostGolgi yeast,Calb biofilm kill,EphB4 ephrin blk,PostGolgi ctrl
CCn1c(O)c(C=Nc2ccc(N3CCOCC3)cc2)c(=O)n(CC)c1=S,1,/,16*,7
CN1C(=O)/C(=C/c2cccn2-c2ccc3ccccc3c2)C(=O)NC1=S,98*,/,-3,4
O=C(Nc1ccc(Cl)cc1C(=O)c1ccccc1Cl)c1ccco1,0,/,-1,8
Cc1nc2sccc2c(=O)n1-c1ccccc1Cl,-3,/,-4,2
CCCOC(=O)c1c(N)n(Cc2cccs2)c2nc3ccccc3nc12,2,0,-4,48*
CC(C)OCCCNC(=O)c1c(N)n(CC2CCCO2)c2nc3ccccc3nc12 (stereo not drawn),6,7,-1,14
S=C1NCCN1,/,7,/,/
CC(C(=O)Nc1ccc(Br)cc1C(=O)c1ccccc1)N1CCOCC1 (stereo not drawn),-3,-1,5,1
